Measured values reported in PubChem BioAssay AID602270 (The Scripps Research Institute Molecular Screening Center, 2012).
This is one part of the list. Unmarked numbers belong to inactive results. The source made the active and inactive calls. No stated cut-off is given here; in the data, active means activation above about 4%; inactive means the rest.

tested on: Methionine sulfoxide reductase A (Bos taurus); assay: bovine MsrA activators, retest, confirmation, biochemical, absorbance, HTS (AID 602270); details: purified bovine MsrA, absorbance read-out; at 10.6 µM; hits give high values;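 further: enzyme coupled to thioredoxin and thioredoxin reductase with NADPH; 0% = vehicle wells and 100% = reference activator wells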

| Compound | activation |
| --- | --- |
| Cc1ccc(COC(=O)CN2C(=O)NC3(CCCC3)C2=O)cc1 | -1.66% |
| O=C(OCC(=O)N1CCN(c2ccccc2)CC1)c1ccc([N+](=O)[O-])s1 | 3.98% (active) |
| CN(C)S(=O)(=O)c1ccc(NC(=O)COC(=O)c2n[nH]c3ccccc23)cc1 | 1.95% |
| COC(=O)CN1C(=O)C(O)=C(C(C)=O)C1c1ccc([N+](=O)[O-])cc1 (centres undefined) | -2.94% |
| CC(=O)NC(Cc1c[nH]c2ccccc12)C(=O)O (centres undefined) | -0.4% |
| O=C(Cc1ccc(NC(=O)C2CCCN(C(=O)C3CCCCC3)C2)cc1)Nc1cccc(C(=O)N2CCCCC2)c1 (centres undefined) | -3.28% |
| COc1ccc2nc(N3CCCC(O)C3)c(C#N)cc2c1 (centres undefined) | -2.45% |
| COc1ccc(C(=O)COC(=O)c2ccc([N+](=O)[O-])s2)cc1OC | 2.35% |
| O=c1c2cc(Br)ccc2nc(-c2cccc(Cl)c2)n1O | -1.14% |
| O=C(O)Cc1ccc(NC(=O)C2CCCCC2C(=O)O)cc1 (centres undefined) | -1.24% |
| COc1cc(OC)c(C(=O)NCc2ccc3c(c2)OCO3)cc1OC | 2.87% |
| Cc1noc(NS(=O)(=O)c2ccc(NC(=O)C34CCC(CC3)C4)cc2)c1C | -0.66% |
| CN1c2ccc(C=O)c3c(C=O)ccc(c23)N(C)C1(C)C | -1.46% |
| O=C(O)/C=C/c1cn(Cc2ccccc2)nc1-c1cccs1 | -1.62% |
| CC(=O)N(O)CCCCCNC(=O)CCC(=O)N(O)CCCCCNC(=O)CCC(=O)N(O)CCCCCNC(=O)CCC(=O)O | -3.63% |
| Cc1ccc(S(=O)(=O)n2nc(OC(=O)C(C)(C)C)cc2N)cc1 | -1.8% |
| O=C(c1ccco1)N1CCN(Cc2cccc(C(F)(F)F)c2)CC1 | -0.28% |
| CCN(CC)CCCC(C)n1c2nc(=O)[nH]c(=O)c-2nc2cc(Cl)ccc21 (centres undefined) | 8.41% (active) |
| CCOc1ccccc1OCCCNCc1ccccc1 | -4.03% |
| CC1=NNC(=O)C1CCC(=O)N/N=C(\C)c1ccc(Cl)cc1 (centres undefined) | -3.34% |
| CC(C)(C)C(=O)CCN1C(=O)C2(OCCO2)c2ccccc21 | -4.67% |
| COc1ccc(Cl)cc1NS(=O)(=O)c1cccc(C(=O)NCC2CCCO2)c1 (centres undefined) | 2.13% |
| COc1cccc(CNCCc2c[nH]c3ccccc23)c1OCc1ccccc1F | -2.23% |
| C=CCn1c(SCC(=O)c2c(N)n(C)c(=O)n(C)c2=O)nc2sc(CC)cc2c1=O | -2.75% |
